Cav3 T inh = blocks human Cav3.2 T-type calcium channel; O95180; Cav3.2-expressing cells, Fluo-4 calcium fluorescence FDSS; hits give low values; B-score at 10 µM; actives 4% (n = 100,000);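 active = single-dose well whose peak fluorescence ratio is a statistical outlier from its plate by either plate-standardised score or position-corrected B-score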
CYP2C9 inh = human CYP2C9 inhibition | CYP2C9 Supersomes, luciferin-H conversion, luminescence | AID 777 | inhibition, % at 5 µM | actives 20% (n = 96,000) | P11712;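 active = blocking of liver enzyme CYP2C9 beyond about 50% at 5 µM, limit read from the data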
CYP2C19 inhib = blocks human cytochrome P450 2C19; CYP2C19 Supersomes, luciferin-H EGE luminescence, 30 min; inhibition, % at 5 µM; actives 21% (n = 96,000); AID 778;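 active = CYP2C19 inhibition above a set limit at 5 µM in the primary screen, cut at about 50% in these data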
Target sequence (P33261 whole entry, looked up): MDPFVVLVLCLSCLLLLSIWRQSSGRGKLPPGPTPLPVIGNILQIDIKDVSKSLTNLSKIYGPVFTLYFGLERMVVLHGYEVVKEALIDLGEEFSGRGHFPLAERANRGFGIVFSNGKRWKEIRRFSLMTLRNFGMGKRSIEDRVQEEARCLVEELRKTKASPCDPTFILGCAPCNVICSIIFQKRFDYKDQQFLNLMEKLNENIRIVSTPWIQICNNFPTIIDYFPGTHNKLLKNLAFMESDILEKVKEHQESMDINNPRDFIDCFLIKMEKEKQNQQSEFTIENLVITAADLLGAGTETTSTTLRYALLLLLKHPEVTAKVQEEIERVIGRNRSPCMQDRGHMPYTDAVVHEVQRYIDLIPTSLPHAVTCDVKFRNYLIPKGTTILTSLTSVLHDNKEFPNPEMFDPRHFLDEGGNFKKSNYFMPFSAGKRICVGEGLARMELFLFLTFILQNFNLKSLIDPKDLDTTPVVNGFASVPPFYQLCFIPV
CYP2C9 act = increases human cytochrome P450 2C9 activity; P11712; recombinant CYP2C9, luciferin-H conversion, luminescence; hits give high values; factor 1 = untreated enzyme, 0 = blocked; activation factor at 5 µM; actives 1.4% (n = 96,000); AID 1024;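 active = activation factor of 2 or more for CYP2C9 at a 5 µM dose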
CYP2C19 act = cytochrome P450 2C19 (human) activation | activation factor at 5 µM | AID 1025 | recombinant CYP2C19, luciferin-H EGE luminescence; hits give high values; 0 = fully inhibited enzyme, 1 = untreated enzyme | 96,000 tested, under 10 active | P33261;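 active = activation factor of at least 2 at 5 µM in the primary screen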
Each line names hits and unclear results; the compound was inactive in the other large screens. Rows were chosen to be rich in hits. Some 27% of all compounds tested hit in one or more screens of this group.

O=S(=O)(Nc1ccc(-c2cn3ccsc3n2)cc1)c1ccc2c(c1)OCCO2	CYP2C9 inh 91.3, CYP2C19 inhib 76.4
COc1ccc(NC(=S)NNC(=O)c2ccccc2OC(F)F)cc1	CYP2C9 inh 54
Clc1ccccc1OCc1nc(-c2ccncc2)no1	CYP2C9 inh 98, CYP2C19 inhib 98
Cc1ccc(NC(=O)CC2C(=O)NC3CCCCC3N2C(=O)c2ccc(F)cc2)cc1C (stereo not drawn)	CYP2C9 inh 64
Cc1ccc(-c2nc3ccccc3c(C(=O)NCc3cccs3)c2C)cc1	CYP2C9 inh 95, CYP2C19 inhib 87
CCOC(=O)c1c(C)[nH]c(C)c1-c1ccccc1OC	CYP2C19 inhib 66.7 (no result: Cav3 T inh)
Cc1ccc(Cn2c(C(C)Nc3nc(C)cs3)nc3cc(Cl)c(Cl)cc32)cc1 (stereo not drawn)	none (no result: CYP2C9 inh, CYP2C19 inhib, CYP2C9 act, CYP2C19 act)
CC1=C([N+](=O)[O-])C(c2ccccc2)C2=C(N1)c1ccccc1C2=O (stereo not drawn)	Cav3 T inh -3.8
O=C(NCC1COc2ccccc2O1)Nc1ccccc1F (stereo not drawn)	CYP2C9 inh 84.7, CYP2C19 inhib 95.5
Cc1coc2cc3oc(=O)c4c(c3cc12)CCCC4	CYP2C9 inh 73.9
Cc1cc(S(=O)(=O)N2CCCCCC2)c(Cl)cc1Cl	CYP2C19 inhib 73
COc1ccc(CCNC(=O)NC2CCCCC2)cc1	none (no result: CYP2C9 inh, CYP2C19 inhib, CYP2C9 act, CYP2C19 act)
COc1ccc(OC)c(N2C(=O)C(Cl)=C(N3CCOCC3)C2=O)c1	CYP2C19 inhib 59.5
CC(=O)NC1(c2ccc(F)cc2)CCN(C(=O)Nc2ccc(F)cc2F)CC1	none
COc1ccc(NC(=O)CC(C)C)c(OC)c1	none
Cn1c(SCc2nc(-c3ccc(Cl)cc3)no2)nnc1-c1ccccc1	none
COc1ccc(C2C(C#N)=C(N)Oc3cc(O)ccc32)cc1OC (stereo not drawn)	none
Cc1nn2c(=O)cc(CSc3nc4ccccc4[nH]3)nc2s1	CYP2C19 inhib 58
C=CCn1c(N)c(C(=O)OCCC)c2nc3ccccc3nc21	CYP2C9 inh 69, CYP2C19 inhib 77
CN(C)S(=O)(=O)N1CCN(S(=O)(=O)c2ccc3ccccc3c2)CC1	none
Cc1ccc(N=c2oc3cc(O)ccc3cc2C(N)=O)cc1	CYP2C9 inh 65.9
C=CCN=C(NC#N)SCc1ccccc1Cl	CYP2C19 inhib 89.4
O=C(O)CCCC(=O)Nc1c(F)c(F)c(F)c(F)c1F	none
N#CC1=C(N)OC2=C(C(=O)CCC2)C1c1ccsc1 (stereo not drawn)	CYP2C19 inhib 57
CCC(C)NC(=S)NNC(=O)c1ccc(C(C)(C)C)cc1 (stereo not drawn)	none (no result: CYP2C9 inh, CYP2C19 inhib, CYP2C9 act, CYP2C19 act)
COc1ccc(C2NC(=O)NC3=C2CCc2ccccc23)cc1 (stereo not drawn)	CYP2C19 inhib 81
CCN(C1CCCCC1)S(=O)(=O)c1ccc(OC)c(C)c1	Cav3 T inh -6.27, CYP2C19 inhib 75.4, CYP2C9 act 2.1
CC1Cc2ccccc2N1C(=O)CSc1nnnn1C (stereo not drawn)	none
Cc1cc(Cl)ccc1OCC(=O)N1CCCCC1	CYP2C19 inhib 88
COc1ccc(C(=O)NCc2nnc(SCC(=O)N3CCCCC3)o2)cc1OC	none
O=S(=O)(c1cc(Cl)ccc1Cl)N1CCCCC1	CYP2C19 inhib 65, CYP2C9 act 3.3
CCN1C(=O)c2cccc3c(S(=O)(=O)Nc4ccncc4)ccc1c23	CYP2C9 inh 66.0
CC12CC3CC(C)(C1)CC(C(=O)NC1=NCCS1)(C3)C2	CYP2C19 inhib 58
CCCCCc1cc(=O)oc2c(C(CCN(CC)CC)c3cc(OC)c(OC)c(OC)c3)c(OC)cc(OC)c12 (stereo not drawn)	none (no result: CYP2C9 inh, CYP2C19 inhib, CYP2C9 act, CYP2C19 act)
O=C(COc1ccc(Br)cc1)N1CCC(c2ccccc2)C1 (stereo not drawn)	Cav3 T inh -4.13, CYP2C19 inhib 88.1
COc1ccc2c(C)cc(SCC(=O)N3CCOCC3)nc2c1	CYP2C19 inhib 68
Clc1ccc(Cn2ncc3c(N4CCCC4)ncnc32)cc1	none
O=C(Nc1ccn(Cc2ccc(Cl)cc2)n1)c1ccc2c(c1)OCO2	CYP2C9 inh 92, CYP2C19 inhib 91
CCOC(=O)Cn1c(S(=O)(=O)Cc2ccccc2)nc2ccccc21	none
O=c1ccc(Oc2nc(N3CCCCC3)nc(N3CCCCC3)n2)n[nH]1	none
CCOC(=O)c1cnn(-c2ccccc2)c1NC(=O)CSc1nnc(-c2cccs2)n1CC	none
COc1cccc(N(C(=O)c2ccco2)C(C(=O)NC2CCCC2)c2ccc(N(C)C)cc2)c1 (stereo not drawn)	none
CCOC(=O)c1c(NC(=O)c2ccco2)sc(C(=O)N2CCCC2)c1C	CYP2C9 inh 56
O=C(CCCC(=O)N(CC(=O)NC1CCCC1)Cc1ccccc1)Nc1ccccn1	CYP2C9 inh 50
C=CCN1/C(=C(\C#N)C2=NS(=O)(=O)c3ccccc32)N(C)c2ccccc21	CYP2C19 inhib 55
Cn1c(CN2CCCCC2)nc2cc(NS(=O)(=O)c3ccc(Cl)cc3)ccc21	CYP2C9 inh 67
CCOC(=O)c1c(N)sc(C(=O)N(C)C)c1C	none
COCCNc1cc(C)nc2c3c(C)cc(C)nc3nn12	none
Cn1c(NC(=O)c2cc(Cl)ccc2Cl)cc(=O)n(C)c1=O	none
COCCN1C(=O)C(CC(=O)Nc2ccc(C(C)=O)cc2)SC1=Nc1ccccc1 (stereo not drawn)	CYP2C9 inh 71.7, CYP2C19 inhib 53.6 (no result: Cav3 T inh)
CC1CN(C(=O)CN2C(=O)NC3(CCCCCC3)C2=O)CC(C)O1 (stereo not drawn)	none
O=C(NCCc1nc(-c2ccccc2Cl)no1)c1ccccc1	none (no result: CYP2C9 inh, CYP2C19 inhib, CYP2C9 act, CYP2C19 act)
CCCCn1c(SCC(N)=O)nc2c(sc3ccccc32)c1=O	none
Cc1cc(Br)cc(C)c1NC(=S)NC(=O)CC(C)C	none (no result: Cav3 T inh)
COc1ccc(C(=O)CSC2=C(C#N)C3(CCCCC3)C(C#N)=C(N)N2)cc1	CYP2C9 inh 98.0, CYP2C19 inhib 99.8
COC(=O)c1oc2ccc(Cl)cc2c1N	none
CCC(C)NC(=O)CSc1ncccc1C(=O)O (stereo not drawn)	none
COc1ccc(NC(=O)/C(Cl)=C(/Cl)S(=O)Cc2ccccc2)cn1 (stereo not drawn)	CYP2C9 inh 92.2, CYP2C19 inhib 50.8
CN1C(=O)CC(n2c(CO)nc3ccccc32)C1=O (stereo not drawn)	none
O=C1COc2ccc(C(=O)CSc3nnnn3-c3ccccc3)cc2N1	none
Cc1cc(C(=O)CN2C(=O)c3ccccc3C2=O)c(C)n1Cc1cccs1	none (no result: CYP2C9 inh, CYP2C19 inhib, CYP2C9 act, CYP2C19 act)
O=C(C(Cc1ccccc1)n1cccc1)N1CCc2ccccc21 (stereo not drawn)	Cav3 T inh -6.2

Screening results from PubChem BioAssay.
